Data from PubChem BioAssay.
For some of these results: Entries with a potency or affinity are not part of this list. Active and inactive are the calls of the source. Unless noted, no rule for the calls is given here.

Assays:
[1] = antimalarial activity against Dd2 strain (AID 2302;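 active = growth inhibition above 50% at the single 2 µM test dose, taken to imply half-maximal potency below 2 µM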;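 also: 0% = DMSO untreated growth and 100% = chloroquine plus artemisinin killed control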); settings: P. falciparum Dd2 in RBCs, LDH growth readout, 72 h; at 2 µM; hits give high values
[2] = HepG2 cytotoxicity, primary screen, cytotoxicity control for P. falciparum antimalarial project, cell-based, ATP luminescence (AID 2303;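 active = inhibition above 50%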;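 also: 0% = DMSO wells and 100% = digitonin-killed cells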); settings: HepG2 viability, 24-48 h, at 10 µM, hits give high values
[3] = molecular target: L-lactate dehydrogenase (Plasmodium falciparum (isolate CDC / Honduras)) (UniProt Q27743); test: PfLDH activity inhibition – cell lysate, 3D7 strain, counter-screen for P. falciparum growth inhibition project (AID 2304);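 also: 0% = vehicle and 100% = reference inhibitor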; settings: P. falciparum 3D7 crude extract, LDH APAD/NBT absorbance; at 2 µM; hits give high values
Sequence of L-lactate dehydrogenase (Plasmodium falciparum (isolate CDC / Honduras)) (Q27743 whole entry, looked up): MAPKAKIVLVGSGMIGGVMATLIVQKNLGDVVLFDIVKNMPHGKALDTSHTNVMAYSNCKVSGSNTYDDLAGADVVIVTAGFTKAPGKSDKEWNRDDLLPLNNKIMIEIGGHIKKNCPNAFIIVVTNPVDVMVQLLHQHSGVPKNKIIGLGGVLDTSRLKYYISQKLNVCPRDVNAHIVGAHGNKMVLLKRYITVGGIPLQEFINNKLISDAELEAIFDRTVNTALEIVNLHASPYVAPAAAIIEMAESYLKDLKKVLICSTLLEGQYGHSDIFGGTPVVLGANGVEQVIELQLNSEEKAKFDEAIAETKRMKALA

[4] = inhibition of 3D7 malaria parasite growth – strain 3D7 (AID 2306);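 also: 0% = DMSO wells and 100% = chloroquine plus artemisinin control wells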; settings: P. falciparum 3D7 erythrocytic growth, LDH absorbance, 72 h; at 2 µM; hits give high values
[5] = molecular target: Calcium-dependent protein kinase 1 (Plasmodium falciparum (isolate 3D7)) (UniProt P62344); test: PfCDPK1 kinase inhibitors, biochemical, TCAMS library (AID 1159585; cut-off not given, nearly all actives have IC50 up to about 0.98 µM;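 also: inhibitors leave more ATP so luminescence rises with inhibition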); settings: recombinant PfCDPK1, Kinase-Glo ATP depletion luminescence
Sequence of Calcium-dependent protein kinase 1 (Plasmodium falciparum (isolate 3D7)) (P62344 whole entry, looked up): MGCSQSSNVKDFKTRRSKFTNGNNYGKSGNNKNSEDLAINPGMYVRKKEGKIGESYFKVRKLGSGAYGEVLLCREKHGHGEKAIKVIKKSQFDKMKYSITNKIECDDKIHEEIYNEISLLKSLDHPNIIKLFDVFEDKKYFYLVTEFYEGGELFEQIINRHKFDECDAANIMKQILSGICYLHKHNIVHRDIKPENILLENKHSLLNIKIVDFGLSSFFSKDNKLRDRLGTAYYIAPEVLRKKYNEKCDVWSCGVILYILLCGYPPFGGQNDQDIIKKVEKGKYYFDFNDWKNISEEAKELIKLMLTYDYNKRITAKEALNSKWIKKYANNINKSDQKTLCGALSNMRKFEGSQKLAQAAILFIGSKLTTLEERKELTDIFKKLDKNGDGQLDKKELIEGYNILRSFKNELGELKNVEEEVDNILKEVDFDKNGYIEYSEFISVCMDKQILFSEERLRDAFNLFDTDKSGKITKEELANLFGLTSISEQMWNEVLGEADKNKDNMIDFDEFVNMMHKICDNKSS

[6] = molecular target: Plasmodium falciparum protein kinase 6 (PK6, PF3D7_1337100) (UniProt Q8IDW1); test: PfPK6 kinase inhibitors, biochemical, TCAMS library (AID 1159586); settings: recombinant PfPK6, Kinase-Glo ATP depletion luminescence
Sequence of Plasmodium falciparum protein kinase 6 (PK6, PF3D7_1337100) (Q8IDW1 1-305): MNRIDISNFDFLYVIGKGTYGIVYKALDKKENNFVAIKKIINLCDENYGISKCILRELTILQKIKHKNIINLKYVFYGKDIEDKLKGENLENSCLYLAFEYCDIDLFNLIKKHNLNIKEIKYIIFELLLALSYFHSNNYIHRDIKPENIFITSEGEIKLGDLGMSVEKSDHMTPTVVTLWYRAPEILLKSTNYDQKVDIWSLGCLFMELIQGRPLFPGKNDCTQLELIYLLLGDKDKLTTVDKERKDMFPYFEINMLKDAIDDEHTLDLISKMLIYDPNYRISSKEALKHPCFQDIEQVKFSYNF

[7] = molecular target: Protein kinase 7 (PK7), Plasmodium falciparum 3D7 (PF3D7_0213400) (UniProt Q7YTF7); test: inhibition of Plasmodium PK7 catalytic activity – biochemical, TCAMS antimalarial set, Kinase-Glo luminescence (AID 1159587); settings: recombinant PfPK7, Kinase-Glo ATP depletion luminescence
Sequence of Protein kinase 7 (PK7), Plasmodium falciparum 3D7 (PF3D7_0213400) (Q7YTF7 1-343): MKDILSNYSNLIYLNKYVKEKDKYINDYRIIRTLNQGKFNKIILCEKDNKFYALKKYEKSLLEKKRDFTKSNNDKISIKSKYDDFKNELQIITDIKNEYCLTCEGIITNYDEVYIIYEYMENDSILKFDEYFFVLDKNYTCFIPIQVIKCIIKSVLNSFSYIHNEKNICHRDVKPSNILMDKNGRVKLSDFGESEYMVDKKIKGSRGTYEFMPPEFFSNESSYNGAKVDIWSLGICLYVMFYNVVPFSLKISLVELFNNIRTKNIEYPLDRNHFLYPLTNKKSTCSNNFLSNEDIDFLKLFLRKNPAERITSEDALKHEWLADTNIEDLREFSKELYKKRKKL

[8] = molecular target: Calcium-dependent protein kinase 4 (Plasmodium falciparum (isolate 3D7)) (UniProt Q8IBS5); test: PfCDPK4 kinase inhibitors, biochemical, TCAMS library (AID 1159588; cut-off not given, nearly all actives have IC50 up to about 0.91 µM); settings: recombinant PfCDPK4, Kinase-Glo ATP depletion luminescence
Sequence of Calcium-dependent protein kinase 4 (Plasmodium falciparum (isolate 3D7)) (Q8IBS5 whole entry, looked up): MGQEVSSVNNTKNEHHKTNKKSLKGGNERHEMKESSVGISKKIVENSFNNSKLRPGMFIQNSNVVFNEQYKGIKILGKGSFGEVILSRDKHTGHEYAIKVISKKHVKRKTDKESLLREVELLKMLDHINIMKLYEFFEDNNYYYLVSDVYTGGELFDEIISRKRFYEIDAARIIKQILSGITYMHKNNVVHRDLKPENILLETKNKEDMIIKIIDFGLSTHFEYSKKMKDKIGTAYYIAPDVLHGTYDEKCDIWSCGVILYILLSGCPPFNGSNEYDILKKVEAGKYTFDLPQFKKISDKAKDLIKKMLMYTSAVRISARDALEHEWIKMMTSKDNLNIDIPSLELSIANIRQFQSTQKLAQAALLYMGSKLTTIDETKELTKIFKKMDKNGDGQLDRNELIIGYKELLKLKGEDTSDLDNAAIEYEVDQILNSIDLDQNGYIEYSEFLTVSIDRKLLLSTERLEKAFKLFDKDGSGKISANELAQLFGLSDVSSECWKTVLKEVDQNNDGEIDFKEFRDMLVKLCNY

CC(C)c1cc(Oc2c(I)cc(CCN=C(N)N)cc2I)ccc1O
active: growth inhibition [1] 54% | growth inhibition [4] 98%
inactive: inhibition [2] 19% | inhibition [3] 3% | outcome [5] | outcome [6] | outcome [7] | outcome [8]

CN1CCC(Oc2cc(NC(=O)Nc3ccc(-c4ccncc4)c(C(F)(F)F)c3)ccc2Cl)CC1
inactive: inhibition [2] 30% | inhibition [3] -1% | outcome [5] | outcome [6] | outcome [7] | outcome [8]
active: growth inhibition [1] 92% | growth inhibition [4] 100%

O=C(/C=C/c1ccc(Cl)c(Cl)c1)NCCCCCN1CCC(NC(=O)Nc2ccc(Cl)c(Cl)c2)CC1
active: growth inhibition [4] 102%
inactive: growth inhibition [1] 1% | inhibition [2] 23% | inhibition [3] 0% | outcome [5] | outcome [6] | outcome [7] | outcome [8]

CN1CCN(CCCNc2ncc3c(-c4ccc(NC(=O)Nc5cc(C(F)(F)F)ccc5F)c(F)c4)nn(C)c3n2)CC1
inactive: inhibition [3] 1% | outcome [5] | outcome [6] | outcome [7] | outcome [8]
active: growth inhibition [1] 94% | inhibition [2] 100% | growth inhibition [4] 98%

O=c1cc(NCCCNCc2ccc3c(c2)OC(F)(F)O3)[nH]c2ccccc12
inactive: inhibition [2] -9% | inhibition [3] -6% | outcome [5] | outcome [6] | outcome [7] | outcome [8]
active: growth inhibition [1] 94% | growth inhibition [4] 100%

Cc1cccc(C)c1C1CCN(CCCCNC(=O)c2cc3ccccc3[nH]2)CC1
inactive: growth inhibition [1] 18% | inhibition [2] 46% | inhibition [3] 4% | outcome [5] | outcome [6] | outcome [7] | outcome [8]
active: growth inhibition [4] 90%

CN(C)CC1CCCN1Cc1ccccc1-c1cnn(C)c(=O)c1Oc1ccc(F)cc1 (centres undefined)
active: growth inhibition [4] 91%
inactive: growth inhibition [1] 19% | inhibition [2] 29% | inhibition [3] 2% | outcome [5] | outcome [6] | outcome [7] | outcome [8]

CC1(C)CCC(C)(C)c2c1ccc(C1CCN(CCCCNC(=O)c3ccc(-c4ccc(C#N)cc4)cc3)CC1)c2O
active: growth inhibition [1] 85% | inhibition [2] 81% | growth inhibition [4] 100%
inactive: inhibition [3] 7% | outcome [5] | outcome [6] | outcome [7] | outcome [8]

COc1ccc2nccc([C@@H](O)CN3CC[C@H](NCc4nc5c(cc4Cl)OCC(=O)N5)[C@H](F)C3)c2c1
active: growth inhibition [4] 84%
inactive: growth inhibition [1] 29% | inhibition [2] 4% | inhibition [3] 4% | outcome [5] | outcome [6] | outcome [7] | outcome [8]

Cc1cc2ncc(C(N)=O)c(Nc3ccc(N4CCOCC4)cc3)c2cc1S(C)(=O)=O
active: growth inhibition [1] 96% | growth inhibition [4] 100%
inactive: inhibition [2] -10% | inhibition [3] -5% | outcome [5] | outcome [6] | outcome [7] | outcome [8]

CCCOc1ccc(-c2nonc2NC(=O)c2ccccc2OC)cc1OCCC
active: growth inhibition [1] 82% | growth inhibition [4] 98%
inactive: inhibition [2] 23% | inhibition [3] -1% | outcome [5] | outcome [6] | outcome [7] | outcome [8]

Cc1ccc(-c2ccc3c(c2)C=C(C(=O)NCC2CCN(CC4CCN(C(=O)/C=C/c5ccc(Cl)c(Cl)c5)CC4)CC2)CCC3)cc1
inactive: inhibition [3] -7% | outcome [5] | outcome [6] | outcome [7] | outcome [8]
active: growth inhibition [1] 70% | inhibition [2] 96% | growth inhibition [4] 99%

Oc1ccc(CN2Cc3ccccc3OC3(CCN(Cc4c[nH]c5cnccc45)CC3)C2)cc1
inactive: growth inhibition [1] 3% | inhibition [2] 17% | inhibition [3] -6% | outcome [5] | outcome [6] | outcome [7] | outcome [8]
active: growth inhibition [4] 101%

CCCCc1cc(NCC)nc(Nc2cccc(OC)c2)n1
active: growth inhibition [1] 69% | growth inhibition [4] 97%
inactive: inhibition [2] 9% | inhibition [3] -4% | outcome [5] | outcome [6] | outcome [7] | outcome [8]

CCN(CC)S(=O)(=O)n1ncc2c3c(N)nc(N)nc3ccc21
inactive: growth inhibition [1] 16% | inhibition [3] 3% | outcome [5] | outcome [6] | outcome [7] | outcome [8]
active: inhibition [2] 67% | growth inhibition [4] 93%

CC(O)C1CCCCN1C(=O)c1cccc(-c2ccc(-c3nc4ccc(C(F)(F)F)cc4[nH]3)cc2)c1 (centres undefined)
inactive: inhibition [2] 33% | inhibition [3] 0% | outcome [5] | outcome [6] | outcome [7] | outcome [8]
active: growth inhibition [1] 100% | growth inhibition [4] 101%

COc1ccc(CC(C)CON2C(N)=NC(N)=NC2(C)C)cc1 (centres undefined)
active: growth inhibition [1] 96% | inhibition [2] 59% | growth inhibition [4] 94%
inactive: inhibition [3] -9% | outcome [5] | outcome [6] | outcome [7] | outcome [8]

CN1CCN(CC(=O)Nc2ccc(-c3ccc(-c4nc5ccccc5[nH]4)cc3)cc2)CC1
active: growth inhibition [1] 80% | growth inhibition [4] 98%
inactive: inhibition [2] 18% | inhibition [3] -1% | outcome [5] | outcome [6] | outcome [7] | outcome [8]

Cc1nc2nc(N)nc(N)c2c(C)c1Cc1cccc(C#N)c1
active: inhibition [2] 64% | growth inhibition [4] 97%
inactive: growth inhibition [1] 1% | inhibition [3] 1% | outcome [5] | outcome [6] | outcome [7] | outcome [8]

CC1(C)S(=O)(=O)CC(O)CS1(=O)=O
active: growth inhibition [4] 98%
inactive: growth inhibition [1] 9% | inhibition [2] 8% | inhibition [3] 3% | outcome [5] | outcome [6] | outcome [7] | outcome [8]

COc1cc2nc(Nc3ccc4c(c3)OCCO4)nc(N)c2cc1OC
active: growth inhibition [1] 80% | growth inhibition [4] 101%
inactive: inhibition [2] 13% | inhibition [3] -3% | outcome [5] | outcome [6] | outcome [7] | outcome [8]

O=C(NCc1cccc(C(F)(F)F)c1)C1CCCN(C(=O)c2ccc(O)c(-c3ccc(Cl)c(Cl)c3)c2)C1 (centres undefined)
inactive: growth inhibition [1] 32% | inhibition [2] 1% | inhibition [3] 6% | outcome [5] | outcome [6] | outcome [7] | outcome [8]
active: growth inhibition [4] 94%

CCOc1cc(C(=O)NCCCN2CCN(c3cccc(Cl)c3)CC2)ccc1-c1nc2cc(Cl)c(F)cc2[nH]1
inactive: growth inhibition [1] 19% | inhibition [2] 16% | inhibition [3] 7% | outcome [5] | outcome [6] | outcome [7] | outcome [8]
active: growth inhibition [4] 96%
